Reference: the supplement of paper PMC7411054
Counter-ions that a name gives are not always drawn.

Columns and labels:
Assay in all cases: lowest phenotypically active concentration; higher = less potent
Conditions in all cases: treatment time: 24 h
[1] = system: A549-TP53BP1-CLTA
How it was run: (§1)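 Fifteen reporter lines derived from A549, HepG2 and WPMY1 cells by gene editing, carrying BFP for segmentation plus GFP and RFP/FusionRed markers, were exposed to 0.3, 1, 3 or 9 µM for 24 h in four wells each and imaged live. Live-cell features from each well were normalised to solvent control wells. A well set counted as deviating when ≥3 of 4 wells lay beyond the 95th percentile of control Euclidean distances, and as reproducible when the median replicate Pearson correlation exceeded the 95th percentile of non-replicates. Phenotypic activity was assigned only when both criteria were met.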

[2] = system: A549-TUBA1B-RELA
How it was run: as §1

[3] = system: HepG2-CANX-COX4
How it was run: as §1

[4] = system: HepG2-GM130-SQSTM1
How it was run: as §1

[5] = system: HepG2-TP53BP1-CLTA
How it was run: as §1

[6] = system: HepG2-TUBA1B-RELA
How it was run: as §1

[7] = system: WPMY1-TUBA1B-RELA
How it was run: as §1

[8] = system: WPMY1-ACTB-RAB5A
How it was run: as §1

[9] = system: WPMY1-TP53BP1-CLTA
How it was run: as §1

[10] = system: A549-CANX-COX4
How it was run: as §1

O=C(Nc1ccncc1)c1cc([N+](=O)[O-])ccc1Cl
lowest phenotypically active concentration [1]: 9 µM | lowest phenotypically active concentration [2]: 9 µM | lowest phenotypically active concentration [3]: 3 µM | lowest phenotypically active concentration [4]: 9 µM | lowest phenotypically active concentration [5]: 9 µM | lowest phenotypically active concentration [6]: 9 µM | lowest phenotypically active concentration [7]: 9 µM

COc1ccc(CCc2nc3cc(-c4c(C)noc4C)ccc3n2C[C@H](C)N2CCOCC2)cc1Cl
lowest phenotypically active concentration [3]: 9 µM | lowest phenotypically active concentration [4]: 9 µM | lowest phenotypically active concentration [5]: 9 µM | lowest phenotypically active concentration [6]: 9 µM | lowest phenotypically active concentration [8]: 9 µM | lowest phenotypically active concentration [7]: 9 µM

CCC(=O)N1CCOc2c(cc(-c3ccc(OC)c(OC)c3)cc2OC[C@H]2CCCN(C)C2)C1
lowest phenotypically active concentration [2]: 9 µM | lowest phenotypically active concentration [3]: 9 µM | lowest phenotypically active concentration [6]: 9 µM

COc1ccccc1C(=O)Nc1cc2c(cc1N1CCCC1)n(C)c(=O)n2C
lowest phenotypically active concentration [8]: 9 µM

CC1CNCCN1S(=O)(=O)c1cccc2cnccc12 (stereo not given) [H-7 dihydrochloride]
lowest phenotypically active concentration [3]: 9 µM | lowest phenotypically active concentration [4]: 9 µM | lowest phenotypically active concentration [6]: 9 µM | lowest phenotypically active concentration [8]: 9 µM | lowest phenotypically active concentration [7]: 9 µM

CC(C)c1nc(CN(C)C(=O)N[C@H](C(=O)N[C@@H](Cc2ccccc2)C[C@H](O)[C@H](Cc2ccccc2)NC(=O)OCc2cncs2)C(C)C)cs1 [ritonavir]
lowest phenotypically active concentration [4]: 9 µM

Nc1cc(N)c(N)cc1N [FAK Inhibitor 14]
lowest phenotypically active concentration [2]: 3 µM | lowest phenotypically active concentration [5]: 9 µM | lowest phenotypically active concentration [6]: 3 µM | lowest phenotypically active concentration [8]: 3 µM | lowest phenotypically active concentration [9]: 9 µM | lowest phenotypically active concentration [7]: 1 µM

CCc1nc(-c2cccc(C)c2)c(-c2ccnc(NC(=O)c3ccccc3)c2)s1
lowest phenotypically active concentration [3]: 1 µM | lowest phenotypically active concentration [4]: 1 µM | lowest phenotypically active concentration [5]: 3 µM | lowest phenotypically active concentration [6]: 1 µM | lowest phenotypically active concentration [8]: 9 µM | lowest phenotypically active concentration [7]: 9 µM

COc1cc2c(cc1OC)-c1c/c(=N/c3c(C)cc(C)cc3C)n(C)c(=O)n1CC2 [Trequinsin hydrochloride]
lowest phenotypically active concentration [3]: 9 µM | lowest phenotypically active concentration [8]: 9 µM | lowest phenotypically active concentration [9]: 9 µM | lowest phenotypically active concentration [7]: 9 µM

Cc1ccc(S(=O)(=O)c2ccc([N+](=O)[O-])o2)cc1
lowest phenotypically active concentration [4]: 9 µM | lowest phenotypically active concentration [6]: 3 µM | lowest phenotypically active concentration [8]: 3 µM | lowest phenotypically active concentration [9]: 3 µM | lowest phenotypically active concentration [7]: 9 µM

Cc1ccc(NC(=O)c2cccc(C(C)(C)C#N)c2)cc1Nc1ccc2ncn(C)c(=O)c2c1
lowest phenotypically active concentration [1]: 1 µM | lowest phenotypically active concentration [2]: 9 µM | lowest phenotypically active concentration [3]: ≤ 0.3 µM | lowest phenotypically active concentration [4]: ≤ 0.3 µM | lowest phenotypically active concentration [5]: ≤ 0.3 µM | lowest phenotypically active concentration [6]: ≤ 0.3 µM | lowest phenotypically active concentration [8]: 3 µM | lowest phenotypically active concentration [9]: 9 µM

Fc1ccccc1Nc1nc2nonc2nc1Nc1ccccc1F
lowest phenotypically active concentration [2]: 9 µM | lowest phenotypically active concentration [5]: 9 µM | lowest phenotypically active concentration [6]: 9 µM | lowest phenotypically active concentration [8]: 9 µM

O=C(CCCCCCC(=O)Nc1ccc([C@H]2O[C@@H](CSc3nc(-c4ccccc4)c(-c4ccccc4)o3)C[C@@H](c3ccc(CO)cc3)O2)cc1)NO [Tubacin]
lowest phenotypically active concentration [8]: 9 µM | lowest phenotypically active concentration [9]: 9 µM | lowest phenotypically active concentration [7]: 9 µM

O=C(Nc1ccc(CN2CCOCC2)cc1)c1ccc(-c2cccc(Cl)c2)o1
lowest phenotypically active concentration [2]: 9 µM | lowest phenotypically active concentration [6]: 9 µM

O=c1cc(-c2ccccc2)oc2cc(O)cc(O)c12 [Chrysin]
lowest phenotypically active concentration [9]: 9 µM

CN1c2ccc([N+](=O)[O-])cc2N=C(c2ccc(C(=O)O)cc2)c2cc3c(cc21)C(C)(C)CCC3(C)C
lowest phenotypically active concentration [2]: 9 µM | lowest phenotypically active concentration [6]: 9 µM

CC(C)(C)n1nc(-c2ccc(Cl)cc2)c2c(N)ncnc21
lowest phenotypically active concentration [2]: 9 µM | lowest phenotypically active concentration [5]: 3 µM

Nc1ncnc2c1c(-c1ccc(Oc3ccccc3)cc1)nn2C1CCCC1
lowest phenotypically active concentration [2]: 3 µM | lowest phenotypically active concentration [9]: 3 µM

O=S(=O)(c1cccc2cnccc12)N1CCNCC1
lowest phenotypically active concentration [1]: 9 µM | lowest phenotypically active concentration [2]: 9 µM | lowest phenotypically active concentration [3]: 3 µM | lowest phenotypically active concentration [4]: 3 µM | lowest phenotypically active concentration [5]: 9 µM | lowest phenotypically active concentration [6]: 3 µM | lowest phenotypically active concentration [8]: 9 µM | lowest phenotypically active concentration [9]: 9 µM | lowest phenotypically active concentration [7]: 3 µM

CCN1/C(=C/C(C)=O)Sc2ccc(O)cc21
lowest phenotypically active concentration [1]: 9 µM | lowest phenotypically active concentration [8]: 9 µM | lowest phenotypically active concentration [9]: 9 µM

Cc1cccc(CN2CCN(C(c3ccccc3)c3ccc(Cl)cc3)CC2)c1 (stereo not given) [Meclizine dihydrochloride]
lowest phenotypically active concentration [6]: 9 µM

Cc1cccc(-c2nn(C(=S)Nc3ccccc3)cc2-c2ccnc3ccccc23)n1
lowest phenotypically active concentration [10]: 9 µM | lowest phenotypically active concentration [2]: 3 µM | lowest phenotypically active concentration [3]: 3 µM | lowest phenotypically active concentration [4]: 9 µM | lowest phenotypically active concentration [5]: 9 µM | lowest phenotypically active concentration [6]: 9 µM | lowest phenotypically active concentration [8]: 9 µM | lowest phenotypically active concentration [9]: 1 µM | lowest phenotypically active concentration [7]: 9 µM
